Measurements taken from PubChem BioAssay (NCI).
The panel holds about 83,000 compounds, 20% with a hit somewhere; the sample as a whole holds those more often.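 Step 1: grow cells in 96-well plates. Step 2: add test compound at a single concentration. Step 3: incubate 48 h. Step 4: record percent growth.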 Values without a mark were called inactive. Calls of active or inactive are those of the source. The calls were made as follows: active = growth percent below 10; inactive = the rest.

Key:
Assay in all cases: NCI-60 one-dose screen, 48 h (100 = growth as untreated, 0 = no growth, -100 = all killed)
Conditions in all cases: 10 µM unless noted
NCI-H23 lung = tested on: NCI-H23 lung
NCI-H226 lung = tested on: NCI-H226 lung
NCI-H322M lung = tested on: NCI-H322M lung
HOP-62 NSCLC = tested on: HOP-62 NSCLC
NCI-H460 lung = tested on: NCI-H460 lung
HOP-92 NSCLC = tested on: HOP-92 NSCLC
NCI-H522 lung = tested on: NCI-H522 lung
A549/ATCC NSCLC = tested on: A549/ATCC NSCLC
786-0 renal = tested on: 786-0 renal
COLO 205 colon = tested on: COLO 205 colon

SMILES	growth (NCI-H23 lung)	growth (NCI-H226 lung)	growth (NCI-H322M lung)	growth (HOP-62 NSCLC)	growth (NCI-H460 lung)	growth (HOP-92 NSCLC)	growth (NCI-H522 lung)	growth (A549/ATCC NSCLC)	growth (786-0 renal)	growth (COLO 205 colon)
Clc1ccc(-c2csc(N/N=C/c3nc4ccccc4n3C3CC3)n2)cc1	98.5%	91.5%	98.5%	106%	105%	105%	93%	95.5%	109%	104%
C/C=C/[C@@H]1C=C[C@@H]2C[C@H](C)CC[C@H]2[C@]1(C)/C(O)=C1/C(=O)[C@H](CO)N(C)C1=O	56.8%	69.1%	61.6%	37.9%	54.7%	56.9%	58.2%	42.3%	47.3%	78.1%
COc1cc(O)c2c(c1)[C@H]1O[C@@H]1C[C@H](O)[C@H](O)C(=O)/C=C\C[C@H](C)OC2=O	25.7%	37.9%	85.7%	68.7%	68.1%	-8.48% (active)	4.82% (active)	72.3%	66%	9.13% (active)
CCN(CC)CCCC(C)NCC(=O)NC(c1ccc2c(c1)OCO2)c1cc(Cl)c2cccnc2c1O (stereo not given)	41.7%	41.2%	35.2%	21.6%	8.77% (active)	35.9%	37.4%	24.1%	7.03% (active)	17.6%
CC1CCc2c(sc3nc(SCC(=O)N/N=C/c4cccc(O)c4O)n(-c4ccccc4)c(=O)c23)C1 (stereo not given)	88%	87.4%	96.8%	71.2%	88.4%	45.4%	83.1%	86.2%	99.7%	110%
O=c1[nH]c(CNc2ccc(NCc3c(-c4ccccc4)no[n+]3[O-])cc2)nc2c1cnn2-c1ccccc1	63.4%	77.1%	80.2%	105%	64.2%	85.4%	60.8%	63.8%	86%	101%
C=C(C)[C@@H]1CC[C@]2(C(=O)NCCCN(CCC#N)CCC#N)CC[C@]3(C)[C@H](CC[C@@H]4[C@@]5(C)CCC(=O)C(C)(C)[C@@H]5CC[C@]43C)[C@@H]12	93.6%	94%	103%	97.9%	101%	102%	91.6%	97.3%	101%	109%
COc1cc([C@H]2OC[C@H]3[C@@H]2CO[C@@H]3c2ccc(O)c(OC)c2)ccc1O	86.3%	86%	91.7%	81.2%	90.3%	91.8%	75.8%	95.1%	101%	86.9%
NC(=O)c1c(NC(=O)c2cccc(OC(F)(F)F)c2)sc2c1CCC(=O)C2	25.8%	80.1%	110%	102%	96.6%	71.6%	20.6%	74.7%	89.4%	85.7%
CN(c1ccc(Br)cc1)S(=O)(=O)c1ccc(-c2cnc(C3CC3)o2)cc1	20%	62.4%	46.5%	41.3%	16.8%	87.1%	16.8%	26.3%	52.9%	4.79% (active)
CCc1ccc(NC(=O)N[C@@H](Cc2cc(F)cc(F)c2)C(=O)N[C@@H]2C(=O)N3CCC[C@H]3C(=O)N3CCO[C@H](C)[C@H]3C(=O)N[C@@H](CO)C(=O)N3C[C@H](C)C[C@H]3C(=O)O[C@H]2C)c(F)c1	35.4%	4.36% (active)	50.8%	32.6%	16.3%	-1.76% (active)	17.5%	26.9%	39.8%	-42.7% (active)
CC(C)=CCC[C@](C)(O)[C@H]1CC[C@]2(C)[C@@H]1CC[C@@H]1[C@@]3(C)CCC(NC(=O)c4ccccc4C(=O)O)C(C)(C)[C@@H]3CC[C@]12C (stereo not given in full)	85.8%	89.7%	104%	104%	110%	75.6%	95.3%	93.1%	99.9%	-10.3% (active)
CN1C(=O)/C(=C/C=C/c2ccco2)SC1=S	75.7%	70.1%	88.8%	93.8%	99.1%	98.9%	71.3%	72%	84.9%	94.3%
O=C(c1cccc(F)c1)n1ccc2cc(NC(=S)Nc3cccnc3)ccc21	100%	112%	99%	106%	98.6%	123%	87.1%	98.7%	80.5%	115%
CCN1C(=O)N(CC)C2SC(N/N=C/c3cccs3)=NC21 (stereo not given)	25.8%	36%	46.6%	32%	3.74% (active)	-7.41% (active)	-47.9% (active)	20.3%	17.9%	-63% (active)
CCOC(=O)c1nn(-c2ccc(C)cc2)c(=O)c2c(N)c(C#N)c(-c3ccc(OC)cc3)cc12	101%	94.4%	97.4%	81.3%	101%	91.9%	86.7%	108%	108%	110%
CNC(=O)c1cc(Oc2ccc3nc(NC(=O)c4cc(C)cc(C)c4)sc3c2)ccn1	97.2%	75%	103%	98.6%	93.1%	9.05% (active)	84.2%	89.7%	59%	85.4%
Cc1ccccc1/C=C/c1nn2c(-c3ccoc3C)nnc2s1	97.8%	100%	99.4%	107%	102%	93.9%	92.4%	90%	90.8%	108%
CC1(C)CC[C@]2(C(=O)N3CCCNCC3)CC[C@]3(C)C(=CC[C@@H]4[C@@]5(C)CCC(=O)C(C)(C)[C@@H]5CC[C@]43C)[C@H]2C1	101%	103%	101%	109%	106%	96.6%	98.6%	106%	99.5%	115%
CC(C)(C)OC(=O)N1CCN(S(=O)(=O)/N=C2\NC(=O)NC2=C(Cl)Cl)CC1	91.8%	105%	98.9%	105%	101%	108%	-52.4% (active)	103%	101%	86.3%
Cc1[nH]nc2ccc(-c3nc4cnc(N5CCN(C)CC5)cn4c3Nc3ccc(F)cc3Br)cc12	80.4%	87.9%	63.3%	67.1%	69.6%	61.5%	67.6%	58.7%	4.67% (active)	36.7%
CC(=O)NC(C)(C)C(=O)N1CCC[C@H]1C(=O)NC(C)(C)C(=O)N[C@@H](C)C(=O)NC(C)(C)C(=O)N[C@@H](C)C(=O)N[C@@H](CCC(N)=O)C(=O)NC(C)(C)C(=O)N[C@H](C(=O)NC(C)(C)C(=O)NCC(=O)N[C@@H](CC(C)C)C(=O)NC(C)(C)C(=O)N1CCC[C@H]1C(=O)N[C@H](C(=O)NC(C)(C)C(=O)NC(C)(C)C(=O)N[C@@H](CCC(N)=O)C(=O)N[C@@H](CCC(N)=O)C(=O)N[C@H](CO)Cc1ccccc1)C(C)C)C(C)C	41% [4.25 µM]	57.2% [4.25 µM]	97.3% [4.25 µM]	60.6% [4.25 µM]	74.1% [4.25 µM]	60% [4.25 µM]	48% [4.25 µM]	49.4% [4.25 µM]	97.4% [4.25 µM]	46.7% [4.25 µM]
